CYP2C19 inh: blockers of cytochrome P450 2C19 activity – biochemical, luminescence, ADME assay, primary screen; P33261; CYP2C19 Supersomes, luciferin-H EGE luminescence, 30 min; inhibition, % at 5 µM; hit rate 21% among 96,000;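 active = CYP2C19 inhibition above a set limit at 5 µM in the primary screen, cut at about 50% in these data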
CYP2C9 activ: human CYP2C9 activators, primary screen, biochemical, luminescence; Cytochrome P450 2C9 (Homo sapiens), P11712; recombinant CYP2C9, luciferin-H conversion; hits give high values; factor 1 = untreated enzyme, 0 = blocked; activation factor at 5 µM; hit rate 1.4% among 96,000; AID 1024, 2008;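 active = activation factor of 2 or more for CYP2C9 at a 5 µM dose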
Target sequence (P11712 whole entry, looked up): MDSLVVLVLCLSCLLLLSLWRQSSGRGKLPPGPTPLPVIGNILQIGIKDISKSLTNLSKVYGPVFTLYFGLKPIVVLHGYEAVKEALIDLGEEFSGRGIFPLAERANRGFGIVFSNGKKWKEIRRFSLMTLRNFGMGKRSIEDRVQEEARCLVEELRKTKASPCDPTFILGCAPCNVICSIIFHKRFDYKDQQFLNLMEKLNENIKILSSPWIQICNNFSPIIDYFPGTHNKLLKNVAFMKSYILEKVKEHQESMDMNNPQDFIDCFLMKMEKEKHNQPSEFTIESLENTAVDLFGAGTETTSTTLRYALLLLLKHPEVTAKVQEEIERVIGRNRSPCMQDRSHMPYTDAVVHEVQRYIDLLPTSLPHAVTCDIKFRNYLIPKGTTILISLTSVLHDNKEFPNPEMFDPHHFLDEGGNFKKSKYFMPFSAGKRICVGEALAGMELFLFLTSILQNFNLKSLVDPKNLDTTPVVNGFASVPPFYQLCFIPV
CYP2C19 activ: human CYP2C19 activators, primary screen, biochemical, luminescence | recombinant CYP2C19, luciferin-H EGE luminescence; hits give high values; 0 = fully inhibited enzyme, 1 = untreated enzyme | Cytochrome P450 2C19 (Homo sapiens), P33261 | 96,000 tested, under 10 active | activation factor at 5 µM;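 active = activation factor of at least 2 at 5 µM in the primary screen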
PostGolgi yeast: phenotypic screen on post-Golgi transport, primary screen; AID 739, 2007; post-Golgi transport phenotypic cell assay; inhibition, % at 10 µM; hit rate 0.9% among 98,000;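 note: yeast cells grown in 1536-well plates; yeast grown about 18 h at 30C before absorbance read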
CYP2C9 inh: blockers of cytochrome P450 2C9 activity – biochemical, luminescence, ADME assay, primary screen | P11712 | hit rate 20% among 96,000 | inhibition, % at 5 µM | CYP2C9 Supersomes, luciferin-H conversion;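 active = blocking of liver enzyme CYP2C9 beyond about 50% at 5 µM, limit read from the data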
PostGolgi ctrl: growth inhibition of yeast control strain, primary screen, counter-screen for post-Golgi transport modulator project; efflux-deficient yeast background strain, growth absorbance A615, 16 h; hit rate 5% among 98,000; AID 738, 2007; inhibition, % at 10 µM
Hits are given with their value; 0 = inactive. The list is not random: actives were taken first. Their share in the collection is about 32%. Cut-off read from the data, not from the text of the source, unless noted: active = inhibition above about 30%; inactive = the rest.

SMILES	CYP2C19 inh	CYP2C9 activ	CYP2C19 activ	PostGolgi yeast	CYP2C9 inh	PostGolgi ctrl
O=C(Cn1cnc2ccccc2c1=O)NCC(=O)N1CCC2(CC1)OCCO2	0	0	0	0	0	0
C=CCn1c(O)c(C(C)=NCc2cccnc2)c(=O)[nH]c1=O	68	0	0	0	0	0
O=C(Cn1ncc2c3ccccc3n(Cc3ccccc3)c2c1=O)N1CCC2(CC1)OCCO2	0	0	0	0	53	0
Cc1cc(NCCN)nc2ccccc12	0	0	0	0	0	0
O=c1cc(C(F)(F)F)c2cc3c4c(c2o1)CCCN4CCC3	0	0	0	0	0	0
COC(=O)c1ccc(N2C(=O)CC(N3CCC(n4c(=O)[nH]c5ccccc54)CC3)C2=O)cc1 (stereo not drawn)	60	0	0	0	0	0
O=c1[nH]c(=O)n(-c2ccc(F)cc2)c(O)c1C=Nc1ccccc1N1CCCC1	0	0	0	0	0	0
Oc1ccc(Cl)cc1CN1CCN(Cc2ccccc2)CC1	90	0	0	0	56	0
CC(C)NS(=O)(=O)c1ccc(OCC(=O)N2CCN(Cc3ccccc3)CC2)c(Cl)c1	54	0	0	0	71	0
O=C1NC(=S)NC(=O)C12C(c1ccc(F)cc1)NC(=S)NC2c1ccc(F)cc1 (stereo not drawn)	0	0	0	0	0	0
CCCCn1c(N)c(C(=O)NCCN2CCOCC2)c2nc3ccccc3nc21	0	0	0	0	0	0
O=C(COc1ccccc1)N1CCN(C2CCCC2)CC1	64	0	0	0	0	0
CN(C)C1=C(C#N)C(c2ccccc2)=NP(N(C)C)(N(C)C)=N1	0	0	0	0	0	0
N=C(N)c1c(O)n(C2CCCCC2)c(=O)n(C2CCCCC2)c1=O	0	0	0	0	0	53
COc1ccc2nc(/N=C/c3c(O)n(-c4cccc(Cl)c4)c(=O)[nH]c3=O)sc2c1	0	0	0	0	0	0
COc1ccc(CCN(C)Cc2ccncc2)cc1OC	82	0	0	0	67	0
O=C(NCC(c1cccnc1)N1CCN(c2ccccc2F)CC1)Oc1ccccc1 (stereo not drawn)	78	0	0	0	85	0
CP(=O)(O)CCCN	61	0	0	0	0	0
CC(C)Sc1nnc([C@@H](N)Cc2ccccc2)o1	0	0	0	0	0	0
COc1ccc(CCNC(=O)c2c(N)n(CCN3CCOCC3)c3nc4ccccc4nc23)cc1	0	0	0	0	50	35
CCCCOP(=O)(CN1CCOCC1)OCCCC	0	0	0	0	0	0
CCCCN1CCC(C#N)(Nc2ccccc2)CC1	71	0	0	0	0	0
CN1CCN(CCC(C#N)(c2ccccc2)c2ccccc2)CC1	0	0	0	0	0	0
CCOP(=O)(OCC)C(O)c1ccc(OC)c(OC)c1 (stereo not drawn)	0	0	0	0	0	0
CC12CN3CC(C)(CN(C1)C3c1cccs1)C2O (stereo not drawn)	58	0	0	0	0	0
SMILES	CYP2C19 inh	CYP2C9 activ	CYP2C19 activ	PostGolgi yeast	CYP2C9 inh	PostGolgi ctrl
CN(C)C1(c2nnnn2CCOC(=O)Nc2ccc(Cl)cc2)CCCCC1	100	0	0	0	87	0
CN(C)c1cc(N)c2c(n1)CCC2 (tested in a mixture with another compound)	0	0	0	0	0	0
CCCNS(=O)(=O)c1ccc(OCC(=O)N2CCN(Cc3ccccc3)CC2)cc1	0	0	0	0	52	0
Cc1ccccc1C(O)(Cc1ccccc1)C1CN2CCC1CC2 (stereo not drawn)	0	0	0	0	0	0
O=C(Cn1ncc2c3ccccc3n(Cc3ccccc3F)c2c1=O)N1CCC2(CC1)OCCO2	0	0	0	55	69	0
Cc1ccc2c(c1)CC1(CN2C)C(=O)NC(=O)N(CCc2ccccc2)C1=O (stereo not drawn)	0	0	0	0	0	37
Cc1ccccc1-n1c(O)c(C=Nc2ccc(N(C)C)cc2)c(=O)[nH]c1=O	0	0	0	0	0	0
c1ccc(C2CC3CC4(CCCC4)N2O3)cc1 (stereo not drawn)	0	0	0	0	0	0
CCC(C)N1Cc2ccccc2C1=N (stereo not drawn)	0	0	0	0	0	0
CC(C)Oc1ccc(C2C(C#N)=C(N)Oc3c2c(=O)oc2ccccc32)cc1 (stereo not drawn)	0	0	0	0	90	0
CCC(=NCCCN(CC)CC)c1c(O)n(-c2ccccc2)c(=O)[nH]c1=O	0	0	0	0	0	0
O=C(CSC1c2ccccc2-c2ccccc21)N/N=C/c1ccccc1O	59	0	0	0	53	0
CC(=O)N1N=C2C3CCN(CC3)C2C1c1ccccc1 (stereo not drawn)	0	0	0	0	0	0
COCCOC(=O)C1=C(N)Oc2c(c(=O)oc3ccccc23)C1c1ccncc1 (stereo not drawn)	96	0	0	0	97	0
CCOc1ccc(Br)c(C2(O)CC(C)N(C)CC2C)c1 (stereo not drawn)	0	0	0	0	0	0
Clc1ccc2c(c1)C(c1ccccc1Cl)=NCc1nnc(N3CCN(CCSc4ccccc4)CC3)n1-2	0	0	0	0	68	0
Cc1ccc2c(c1)CC1(CN2C)C(=O)NC(=O)N(c2ccc(C)c(C)c2)C1=O (stereo not drawn)	53	0	0	0	86	0
O=C(CN1C(=O)CN=C(c2ccccc2Cl)c2cc(Cl)ccc21)NCc1ccco1	0	0	0	0	0	31
COc1ccccc1-n1c(O)c(C=Nc2c(C)n(C)n(-c3ccccc3)c2=O)c(=O)[nH]c1=O	0	0	0	0	0	0
CC(C)Sc1nnc([C@@H](N)Cc2c[nH]c3ccccc23)o1	77	0	0	0	0	0
C=CCn1c(O)c(C(CC)=Nc2cc(OC)ccc2OC)c(=O)[nH]c1=O	79	0	0	0	90	0
O=C(C(Cc1ccccc1)NS(=O)(=O)c1ccc(F)cc1)N1CCC2(CC1)OCCO2 (stereo not drawn)	80	0	0	0	0	0
Cc1ccc(-n2c(O)c(C=Nc3ccc(S(=O)(=O)N(C)C)cc3)c(=O)[nH]c2=O)cc1	0	0	0	0	0	0
Cn1nc(-c2ccc(OCC(=O)N3CCN(Cc4ccccc4)CC3)cc2)c2ccccc2c1=O	80	0	0	0	79	0
COc1ccc(-n2c(O)c(C=Nc3c(C)n(C)n(-c4ccccc4)c3=O)c(=O)[nH]c2=O)cc1	0	0	0	0	0	0
CCN(CC)C1=NC(=[N+](CC)CC)c2ccccc21	0	0	0	0	0	0
CC1CCC(C(C)C)C(OP(N)(=O)c2ccccc2)C1 (stereo not drawn)	83	0	0	0	65	0
Cc1ccc(-n2nc(C)c(C3C(C#N)=C(N)Oc4c3c(=O)oc3ccccc43)c2Cl)cc1 (stereo not drawn)	0	0	0	0	98	39
O=c1c(C=NCc2cccs2)c(O)n(C2CCCCC2)c(=O)n1C1CCCCC1	0	0	0	0	0	0

Source: PubChem
